Measured values reported in paper PMC7862700, “An all-to-all approach to the identification of sequence-specific readers for epigenetic DNA modifications on cytosine”.

What was measured:
Test in all cases: DAPPL (digital affinity profiling via proximity ligation, sequencing); 10 mM Tris-HCl pH 7.5, 50 mM NaCl, 1 mM DTT, 4% glycerol, room temperature, 30 min; GST-TFs on glutathione beads, 16-mer random dsDNA library, 0.1% formaldehyde crosslink after washing; high values mean tight binding
FLI1 = target: T1, FLI1 (Homo sapiens, UniProt Q01543 1-452); settings: protein: recombinant; tags: N-terminal GST; dsDNA, one strand shown
T1 sequence: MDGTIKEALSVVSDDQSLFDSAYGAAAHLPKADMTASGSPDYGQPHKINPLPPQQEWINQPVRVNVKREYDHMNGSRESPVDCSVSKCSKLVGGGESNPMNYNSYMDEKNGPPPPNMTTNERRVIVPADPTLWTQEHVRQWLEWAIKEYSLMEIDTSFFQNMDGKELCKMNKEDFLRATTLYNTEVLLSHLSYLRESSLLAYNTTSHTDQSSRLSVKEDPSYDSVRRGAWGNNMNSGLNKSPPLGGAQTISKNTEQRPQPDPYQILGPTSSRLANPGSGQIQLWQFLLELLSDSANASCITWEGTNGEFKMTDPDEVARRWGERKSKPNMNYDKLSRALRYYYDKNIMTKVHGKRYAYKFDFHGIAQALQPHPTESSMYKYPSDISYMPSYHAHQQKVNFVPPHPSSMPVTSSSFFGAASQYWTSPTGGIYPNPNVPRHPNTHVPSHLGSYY
Procedure, shortened: (§1)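 Human transcription factors fused to GST were expressed in yeast, captured on glutathione beads, given DNA barcodes and pooled with a GST-only negative control. Pools were incubated with 200 nmole of a 16-mer random double-stranded DNA library in Tris/NaCl/DTT/glycerol buffer at room temperature for 30 min. They were then washed, crosslinked with 0.1% formaldehyde, proximity-ligated (BsaI/T4 ligase, 1 h, 37 °C), PCR-amplified and sequenced on an Illumina NextSeq500. Binding signal is each 6-mer's read frequency for a factor divided by its frequency for the GST control.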

ELK1 = target: T2, ELK1 (Homo sapiens, UniProt P19419 1-428); settings: protein: recombinant; tags: N-terminal GST; dsDNA, one strand shown
T2 sequence: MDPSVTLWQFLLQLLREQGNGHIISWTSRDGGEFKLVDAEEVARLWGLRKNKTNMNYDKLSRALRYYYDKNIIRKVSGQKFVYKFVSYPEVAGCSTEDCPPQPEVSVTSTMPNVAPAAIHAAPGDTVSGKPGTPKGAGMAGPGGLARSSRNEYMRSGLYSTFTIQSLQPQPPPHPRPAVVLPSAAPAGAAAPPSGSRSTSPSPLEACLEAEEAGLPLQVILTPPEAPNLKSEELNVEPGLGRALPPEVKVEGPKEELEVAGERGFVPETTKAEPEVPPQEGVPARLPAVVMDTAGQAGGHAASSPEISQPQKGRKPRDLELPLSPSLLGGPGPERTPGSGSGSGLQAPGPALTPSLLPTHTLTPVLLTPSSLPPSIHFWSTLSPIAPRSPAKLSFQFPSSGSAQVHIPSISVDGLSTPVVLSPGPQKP
Procedure, shortened: as §1

GABPA = target: T3, GABPA (Homo sapiens, UniProt Q06546 1-454); settings: protein: recombinant; tags: N-terminal GST; dsDNA, one strand shown
T3 sequence: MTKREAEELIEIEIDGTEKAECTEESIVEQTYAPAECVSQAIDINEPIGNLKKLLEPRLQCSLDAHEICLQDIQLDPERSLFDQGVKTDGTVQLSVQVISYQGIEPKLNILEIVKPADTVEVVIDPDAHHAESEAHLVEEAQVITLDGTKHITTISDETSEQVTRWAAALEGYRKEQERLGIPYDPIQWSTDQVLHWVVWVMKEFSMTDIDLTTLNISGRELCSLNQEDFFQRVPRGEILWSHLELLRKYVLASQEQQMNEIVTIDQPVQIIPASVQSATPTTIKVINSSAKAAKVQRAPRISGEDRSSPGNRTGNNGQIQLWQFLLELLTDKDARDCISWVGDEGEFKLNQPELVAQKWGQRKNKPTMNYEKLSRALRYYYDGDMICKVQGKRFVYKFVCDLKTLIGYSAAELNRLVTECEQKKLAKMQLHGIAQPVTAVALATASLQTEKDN
Procedure, shortened: as §1

ERG = target: T4, ERG (Homo sapiens, UniProt P11308 1-479); settings: protein: recombinant; tags: N-terminal GST; dsDNA, one strand shown
T4 sequence: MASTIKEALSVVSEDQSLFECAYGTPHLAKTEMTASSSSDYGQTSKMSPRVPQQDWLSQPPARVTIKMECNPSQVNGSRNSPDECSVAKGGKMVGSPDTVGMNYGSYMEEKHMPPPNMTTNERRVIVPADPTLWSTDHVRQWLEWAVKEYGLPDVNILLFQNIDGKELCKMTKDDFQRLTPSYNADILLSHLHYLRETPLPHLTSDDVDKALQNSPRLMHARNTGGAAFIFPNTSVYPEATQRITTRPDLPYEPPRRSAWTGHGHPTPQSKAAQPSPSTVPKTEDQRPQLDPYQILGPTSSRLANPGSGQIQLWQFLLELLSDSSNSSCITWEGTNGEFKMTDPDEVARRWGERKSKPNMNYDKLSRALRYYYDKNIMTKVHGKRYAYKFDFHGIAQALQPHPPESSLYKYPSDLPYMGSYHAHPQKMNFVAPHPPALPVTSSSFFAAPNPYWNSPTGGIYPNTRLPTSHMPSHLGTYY
Procedure, shortened: as §1

ELF1 = ELF1 (Homo sapiens, UniProt P32519 1-619); settings: protein: recombinant; tags: N-terminal GST; dsDNA, one strand shown
Procedure, shortened: as §1

EHF = target: T5, EHF (Homo sapiens, UniProt Q9NZC4 1-300); settings: protein: recombinant; tags: N-terminal GST; dsDNA, one strand shown
T5 sequence: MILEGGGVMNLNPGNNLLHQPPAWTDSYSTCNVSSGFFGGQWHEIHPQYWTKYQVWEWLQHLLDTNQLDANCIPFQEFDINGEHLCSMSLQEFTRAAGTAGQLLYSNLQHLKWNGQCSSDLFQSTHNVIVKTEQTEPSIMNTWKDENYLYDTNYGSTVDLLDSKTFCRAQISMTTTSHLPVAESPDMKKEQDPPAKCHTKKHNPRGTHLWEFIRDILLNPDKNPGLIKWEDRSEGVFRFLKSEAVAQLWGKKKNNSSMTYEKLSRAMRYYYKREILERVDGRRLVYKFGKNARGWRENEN
Procedure, shortened: as §1

SPI1 = SPI1 (Homo sapiens, UniProt P17947 1-270); settings: protein: recombinant; tags: N-terminal GST; dsDNA, one strand shown
Procedure, shortened: as §1

SPIB = SPIB (Homo sapiens, UniProt Q01892 1-262); settings: protein: recombinant; tags: N-terminal GST; dsDNA, one strand shown
Procedure, shortened: as §1

ELK3 = target: T6, ELK3 (Homo sapiens, UniProt P41970 1-407); settings: protein: recombinant; tags: N-terminal GST; dsDNA, one strand shown
T6 sequence: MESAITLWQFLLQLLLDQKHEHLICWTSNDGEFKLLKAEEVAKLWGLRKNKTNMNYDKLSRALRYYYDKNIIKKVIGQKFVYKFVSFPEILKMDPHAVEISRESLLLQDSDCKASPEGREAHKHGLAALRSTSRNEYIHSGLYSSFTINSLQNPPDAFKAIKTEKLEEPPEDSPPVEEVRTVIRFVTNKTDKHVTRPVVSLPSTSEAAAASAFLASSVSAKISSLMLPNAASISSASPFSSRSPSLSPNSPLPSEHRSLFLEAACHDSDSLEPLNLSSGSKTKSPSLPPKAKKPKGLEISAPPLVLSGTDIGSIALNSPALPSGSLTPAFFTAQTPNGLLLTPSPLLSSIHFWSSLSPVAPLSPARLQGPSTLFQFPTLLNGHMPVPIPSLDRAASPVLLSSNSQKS
Procedure, shortened: as §1

FEV = target: T7, FEV (Homo sapiens, UniProt Q99581 1-238); settings: protein: recombinant; tags: N-terminal GST; dsDNA, one strand shown
T7 sequence: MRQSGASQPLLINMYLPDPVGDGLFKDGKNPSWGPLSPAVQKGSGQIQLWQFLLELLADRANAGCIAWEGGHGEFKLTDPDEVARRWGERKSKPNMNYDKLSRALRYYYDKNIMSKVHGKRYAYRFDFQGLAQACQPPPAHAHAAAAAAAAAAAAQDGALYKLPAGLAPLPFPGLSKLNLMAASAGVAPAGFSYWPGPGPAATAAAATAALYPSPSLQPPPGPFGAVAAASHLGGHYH
Procedure, shortened: as §1

ETV5 = ETV5 (Homo sapiens, UniProt P41161 1-510); settings: protein: recombinant; tags: N-terminal GST; dsDNA, one strand shown
Procedure, shortened: as §1

HSF1 = HSF1 (Homo sapiens, UniProt Q00613 1-529); settings: protein: recombinant; tags: N-terminal GST; chain copies: 3; dsDNA, one strand shown
Procedure, shortened: as §1

SPIC = target: T8, SPIC (Homo sapiens, UniProt Q8N5J4 1-248); settings: protein: recombinant; tags: N-terminal GST; dsDNA, one strand shown
T8 sequence: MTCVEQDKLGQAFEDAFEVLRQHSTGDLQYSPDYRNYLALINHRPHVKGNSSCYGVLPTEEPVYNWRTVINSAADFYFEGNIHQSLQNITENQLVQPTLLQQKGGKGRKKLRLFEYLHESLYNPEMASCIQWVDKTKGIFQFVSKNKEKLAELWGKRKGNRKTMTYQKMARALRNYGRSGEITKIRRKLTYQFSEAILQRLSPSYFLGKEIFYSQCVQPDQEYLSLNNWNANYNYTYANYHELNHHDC
Procedure, shortened: as §1

ELF4 = ELF4 (Homo sapiens, UniProt Q99607 1-663); settings: protein: recombinant; tags: N-terminal GST; dsDNA, one strand shown
Procedure, shortened: as §1

ELK4 = target: T9, ELK4 (Homo sapiens, UniProt P28324-2 1-405); settings: protein: recombinant; tags: N-terminal GST; dsDNA, one strand shown
T9 sequence: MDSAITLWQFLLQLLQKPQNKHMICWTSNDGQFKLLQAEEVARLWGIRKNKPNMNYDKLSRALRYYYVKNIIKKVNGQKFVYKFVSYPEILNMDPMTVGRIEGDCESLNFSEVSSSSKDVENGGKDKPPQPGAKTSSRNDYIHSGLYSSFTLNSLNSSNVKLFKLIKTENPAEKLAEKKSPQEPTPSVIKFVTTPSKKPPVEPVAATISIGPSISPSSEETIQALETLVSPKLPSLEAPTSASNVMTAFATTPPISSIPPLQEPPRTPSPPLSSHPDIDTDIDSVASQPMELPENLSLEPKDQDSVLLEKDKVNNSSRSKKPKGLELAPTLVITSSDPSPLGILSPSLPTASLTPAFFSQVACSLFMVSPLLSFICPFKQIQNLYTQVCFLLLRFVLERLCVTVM
Procedure, shortened: as §1

ETV2 = target: T10, ETV2 (Homo sapiens, UniProt O00321 1-342); settings: protein: recombinant; tags: N-terminal GST; dsDNA, one strand shown
T10 sequence: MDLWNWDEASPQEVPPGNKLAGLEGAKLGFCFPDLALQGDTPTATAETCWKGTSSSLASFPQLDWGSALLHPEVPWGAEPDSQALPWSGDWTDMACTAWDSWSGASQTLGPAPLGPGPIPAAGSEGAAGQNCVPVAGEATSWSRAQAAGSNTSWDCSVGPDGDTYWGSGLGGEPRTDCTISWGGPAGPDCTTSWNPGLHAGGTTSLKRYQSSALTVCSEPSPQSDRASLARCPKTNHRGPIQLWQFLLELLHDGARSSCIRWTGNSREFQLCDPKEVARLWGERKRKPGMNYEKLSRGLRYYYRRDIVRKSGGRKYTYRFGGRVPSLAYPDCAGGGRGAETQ
Procedure, shortened: as §1

ELF3 = target: T11, ELF3 (Homo sapiens, UniProt P78545 1-371); settings: protein: recombinant; tags: N-terminal GST; dsDNA, one strand shown
T11 sequence: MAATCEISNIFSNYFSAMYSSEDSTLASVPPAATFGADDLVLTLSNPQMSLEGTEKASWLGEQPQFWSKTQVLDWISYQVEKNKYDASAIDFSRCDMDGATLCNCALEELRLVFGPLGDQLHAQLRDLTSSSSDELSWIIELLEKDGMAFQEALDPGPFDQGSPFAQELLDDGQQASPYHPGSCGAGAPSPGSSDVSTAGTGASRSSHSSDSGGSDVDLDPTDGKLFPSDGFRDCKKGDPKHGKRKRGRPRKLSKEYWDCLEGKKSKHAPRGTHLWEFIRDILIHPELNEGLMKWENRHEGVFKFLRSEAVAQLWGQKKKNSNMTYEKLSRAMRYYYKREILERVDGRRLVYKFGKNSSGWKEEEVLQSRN
Procedure, shortened: as §1

CRX = CRX (Homo sapiens, UniProt O43186 1-299); settings: protein: recombinant; tags: N-terminal GST; dsDNA, one strand shown
Procedure, shortened: as §1

ETV1 = ETV1 (Homo sapiens, UniProt P50549 1-477); settings: protein: recombinant; tags: N-terminal GST; dsDNA, one strand shown
Procedure, shortened: as §1

Chain of HSF1 (Q00613 whole entry): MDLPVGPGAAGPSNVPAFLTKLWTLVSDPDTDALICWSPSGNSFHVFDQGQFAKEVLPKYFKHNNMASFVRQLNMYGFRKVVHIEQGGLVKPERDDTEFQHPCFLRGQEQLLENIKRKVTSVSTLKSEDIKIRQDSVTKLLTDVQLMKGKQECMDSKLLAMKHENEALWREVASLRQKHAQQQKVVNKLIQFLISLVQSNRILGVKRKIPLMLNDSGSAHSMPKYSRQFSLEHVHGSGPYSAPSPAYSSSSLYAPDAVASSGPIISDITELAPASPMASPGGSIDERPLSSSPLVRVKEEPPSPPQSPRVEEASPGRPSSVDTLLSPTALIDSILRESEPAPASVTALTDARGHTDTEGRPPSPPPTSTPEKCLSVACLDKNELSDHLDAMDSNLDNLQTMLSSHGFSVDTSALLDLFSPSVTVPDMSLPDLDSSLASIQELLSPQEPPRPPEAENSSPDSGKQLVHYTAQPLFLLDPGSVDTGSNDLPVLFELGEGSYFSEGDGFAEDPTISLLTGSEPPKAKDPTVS
Chain of CRX (O43186 whole entry): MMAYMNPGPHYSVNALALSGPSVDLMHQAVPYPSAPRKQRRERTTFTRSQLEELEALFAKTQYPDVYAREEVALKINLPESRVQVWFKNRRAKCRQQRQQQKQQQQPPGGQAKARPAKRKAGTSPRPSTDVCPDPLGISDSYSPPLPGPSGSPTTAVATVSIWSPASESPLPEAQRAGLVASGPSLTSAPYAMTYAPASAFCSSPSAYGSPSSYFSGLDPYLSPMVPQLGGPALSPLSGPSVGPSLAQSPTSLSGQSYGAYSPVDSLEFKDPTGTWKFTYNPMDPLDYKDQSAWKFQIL
Chain of ELF1 (P32519 whole entry): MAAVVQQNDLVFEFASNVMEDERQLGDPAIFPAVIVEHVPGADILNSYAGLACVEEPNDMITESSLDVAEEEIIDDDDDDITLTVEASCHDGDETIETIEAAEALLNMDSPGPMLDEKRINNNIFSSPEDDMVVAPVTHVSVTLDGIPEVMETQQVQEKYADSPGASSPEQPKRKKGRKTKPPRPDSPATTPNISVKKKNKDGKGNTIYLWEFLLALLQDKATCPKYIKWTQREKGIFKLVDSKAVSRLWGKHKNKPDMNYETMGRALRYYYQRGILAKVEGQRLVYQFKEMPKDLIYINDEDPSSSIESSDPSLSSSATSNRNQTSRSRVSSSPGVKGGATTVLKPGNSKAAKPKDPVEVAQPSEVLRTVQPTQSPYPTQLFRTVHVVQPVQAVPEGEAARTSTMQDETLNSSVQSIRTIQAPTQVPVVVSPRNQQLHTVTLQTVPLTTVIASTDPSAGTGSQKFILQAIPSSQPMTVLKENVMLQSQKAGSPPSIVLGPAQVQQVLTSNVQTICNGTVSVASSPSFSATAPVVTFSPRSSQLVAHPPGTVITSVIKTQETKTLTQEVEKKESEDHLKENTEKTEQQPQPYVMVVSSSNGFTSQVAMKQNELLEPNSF
Chain of SPIB (Q01892 whole entry): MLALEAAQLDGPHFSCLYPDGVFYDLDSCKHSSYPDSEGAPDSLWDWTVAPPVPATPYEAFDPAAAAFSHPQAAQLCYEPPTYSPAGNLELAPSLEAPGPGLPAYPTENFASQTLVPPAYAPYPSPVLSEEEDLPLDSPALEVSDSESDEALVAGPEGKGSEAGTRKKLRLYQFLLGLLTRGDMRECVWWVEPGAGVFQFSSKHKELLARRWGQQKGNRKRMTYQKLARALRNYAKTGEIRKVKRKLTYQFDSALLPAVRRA
Chain of ETV5 (P41161 whole entry): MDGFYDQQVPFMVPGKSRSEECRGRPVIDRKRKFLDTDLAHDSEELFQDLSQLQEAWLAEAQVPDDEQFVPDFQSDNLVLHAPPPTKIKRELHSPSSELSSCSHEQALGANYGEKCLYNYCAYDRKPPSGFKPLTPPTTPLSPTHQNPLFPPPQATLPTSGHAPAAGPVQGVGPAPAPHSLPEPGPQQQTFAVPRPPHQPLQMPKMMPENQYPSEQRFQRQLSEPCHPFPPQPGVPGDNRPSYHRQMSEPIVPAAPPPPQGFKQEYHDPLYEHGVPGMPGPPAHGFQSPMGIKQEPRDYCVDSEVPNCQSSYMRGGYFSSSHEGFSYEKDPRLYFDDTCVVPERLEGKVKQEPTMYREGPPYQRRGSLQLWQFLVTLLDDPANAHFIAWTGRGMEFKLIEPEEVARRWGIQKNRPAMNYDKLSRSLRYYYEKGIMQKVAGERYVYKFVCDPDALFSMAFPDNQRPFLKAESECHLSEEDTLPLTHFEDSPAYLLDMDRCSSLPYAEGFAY
Chain of ETV1 (P50549 whole entry): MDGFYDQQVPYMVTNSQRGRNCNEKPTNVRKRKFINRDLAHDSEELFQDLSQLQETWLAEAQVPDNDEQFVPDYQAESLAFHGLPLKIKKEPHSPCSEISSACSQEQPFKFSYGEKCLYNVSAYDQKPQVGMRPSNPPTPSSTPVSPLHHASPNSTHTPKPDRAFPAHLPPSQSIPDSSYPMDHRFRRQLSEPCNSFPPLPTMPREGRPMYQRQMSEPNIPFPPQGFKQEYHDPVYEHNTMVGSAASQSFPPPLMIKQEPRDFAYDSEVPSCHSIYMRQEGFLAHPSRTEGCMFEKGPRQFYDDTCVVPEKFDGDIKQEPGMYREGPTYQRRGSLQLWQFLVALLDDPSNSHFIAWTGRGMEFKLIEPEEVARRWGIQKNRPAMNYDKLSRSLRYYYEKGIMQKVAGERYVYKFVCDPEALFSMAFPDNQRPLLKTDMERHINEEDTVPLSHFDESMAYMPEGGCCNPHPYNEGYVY
Chain of ELF4 (Q99607 whole entry): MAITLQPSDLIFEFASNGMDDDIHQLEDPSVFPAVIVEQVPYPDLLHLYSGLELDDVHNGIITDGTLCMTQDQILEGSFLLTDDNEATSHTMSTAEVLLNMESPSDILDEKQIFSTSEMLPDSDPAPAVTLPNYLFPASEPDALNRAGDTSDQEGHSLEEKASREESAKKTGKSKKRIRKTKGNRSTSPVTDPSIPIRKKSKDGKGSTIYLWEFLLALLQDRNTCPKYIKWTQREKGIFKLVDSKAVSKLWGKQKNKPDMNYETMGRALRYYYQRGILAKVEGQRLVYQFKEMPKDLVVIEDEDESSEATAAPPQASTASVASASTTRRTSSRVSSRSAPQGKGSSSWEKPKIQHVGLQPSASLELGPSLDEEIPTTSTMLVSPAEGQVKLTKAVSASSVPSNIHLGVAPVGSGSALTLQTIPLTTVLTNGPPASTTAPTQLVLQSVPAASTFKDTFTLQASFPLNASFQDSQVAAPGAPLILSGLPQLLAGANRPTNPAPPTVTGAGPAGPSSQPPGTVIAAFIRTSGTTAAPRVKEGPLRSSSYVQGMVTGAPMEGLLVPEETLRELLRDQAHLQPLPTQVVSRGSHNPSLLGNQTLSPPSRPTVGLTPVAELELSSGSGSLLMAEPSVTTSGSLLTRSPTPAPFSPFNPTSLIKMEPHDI

CTTCAT
binding signal (FLI1): 1.6 fold enrichment (6-mer frequency, TF over GST control)
binding signal (ELK1): 1.45 fold enrichment (6-mer frequency, TF over GST control)
binding signal (GABPA): 1.45 fold enrichment (6-mer frequency, TF over GST control)
binding signal (ERG): 1.4 fold enrichment (6-mer frequency, TF over GST control)
binding signal (ELF1): 1.52 fold enrichment (6-mer frequency, TF over GST control)
binding signal (EHF): 1.31 fold enrichment (6-mer frequency, TF over GST control)
binding signal (SPI1): 1.49 fold enrichment (6-mer frequency, TF over GST control)
binding signal (SPIB): 1.48 fold enrichment (6-mer frequency, TF over GST control)
binding signal (ELK3): 1.38 fold enrichment (6-mer frequency, TF over GST control)
binding signal (FEV): 1.46 fold enrichment (6-mer frequency, TF over GST control)
binding signal (ETV5): 1.49 fold enrichment (6-mer frequency, TF over GST control)
binding signal (HSF1): 1.34 fold enrichment (6-mer frequency, TF over GST control)
binding signal (SPIC): 1.36 fold enrichment (6-mer frequency, TF over GST control)
binding signal (ELF4): 1.4 fold enrichment (6-mer frequency, TF over GST control)
binding signal (ELK4): 1.53 fold enrichment (6-mer frequency, TF over GST control)
binding signal (ETV2): 1.39 fold enrichment (6-mer frequency, TF over GST control)
binding signal (ELF3): 1.56 fold enrichment (6-mer frequency, TF over GST control)
binding signal (CRX): 1.3 fold enrichment (6-mer frequency, TF over GST control)
binding signal (ETV1): 1.5 fold enrichment (6-mer frequency, TF over GST control)
